Rows were chosen to be rich in hits. Some 7.9% of all compounds tested hit in one or more screens of this group.
MARV entry inh – inhibitors of Marburg virus binding or cell entry | 300,000 compounds, 1.8% hits | Potency, µM (titrated, usually from 37.8 µM), actives largely listed as inhibitors | Marburg virus pseudotyped entry inhibition, cell reporter; calls by dose curve; tested in HEK293 cells
HCMV antiviral – blocks human cytomegalovirus replication; HFF cells, HCMV-luciferase reporter, 72 h; stronger effect = lower value; activity change, negative = inhibition, % at 57.5 µM; 410,000 compounds, 4.5% hits; in the data active = activity change below about -60%; inconclusive = no clear call, values can overlap the other calls; inactive = above about -39%
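After 16 h attachment at 37C, HFF cells received test compound and HCMV-luciferase (1 PFU/cell); reporter luminescence read 72 h later, data normalized against buffer-only and known inhibitor Salinomycin.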
Lassa entry inh – Lassa virus entry inhibition; 300,000 compounds, 1.2% hits; Lassa virus pseudotype entry inhibition, cell reporter; Potency, µM (doses to about 37.9 µM), most hits filed as inhibitors; calls by dose curve; tested in HEK293 cells; note: nearly all actives have a fitted effect of over 50% in size
HCV inh – HCV inhibition; AID 651820; Huh7.5.1 HCVcc-Cre infection, luciferase reporter, 44 h; 340,000 compounds, 3.4% hits; Potency, µM (doses to about 41.8 µM), most hits filed as inhibitors; active = well fitted inhibition curve with a large enough effect; inconclusive = small, poorly fitted or top-dose-only effect, or another doubt; inactive = no such curve, though single readings can be large or run the other way
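Antiviral activity was scored by luciferase reporter output from cells infected with HCVcc-Cre (~0.5 moi) in presence of compound, 44 h infection period, cells seeded 1,000/well 4 h prior.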
FMDV antiviral – blocks foot and mouth disease virus; FMDV antiviral cell-based qHTS; Potency, µM (series often up to 57.9 µM), hits mostly inhibitors; 410,000 compounds, 1.2% hits; calls by dose curve; tested in HEK293T cells; note: read-out not given here; nearly all actives have a fitted effect of over 45% in size
Numbers stand for hits; - = inactive; ? = inconclusive; . = no result given.

SMILES	MARV entry inh	HCMV antiviral	Lassa entry inh	HCV inh	FMDV antiviral
COCCCNC(=O)Nc1cc(C(=O)NCc2ccc(OC)cc2)ccc1N1CCCC1	.	-	-	.	-
CC[C@@]1([C@@H]2O[C@@H]([C@H]3O[C@@](O)(CO)[C@H](C)C[C@@H]3C)C[C@@H]2C)CC[C@H]([C@]2(C)CC[C@]3(C[C@H](O)[C@@H](C)[C@@H]([C@@H](C)[C@@H](OC)[C@H](C)C(=O)O)O3)O2)O1 (stereo in doubt)	.	.	.	.	-
Brc1ccc2ncnc(Nc3ccc(N4CCOCC4)cc3)c2c1	?	-82	?	?	?
Nc1ccc2oc(-c3ccc4nc[nH]c4c3)nc2c1	?	-	16µM	?	-
Cc1ccc(C)c(N2CCN(C(=O)C3CCCN(S(=O)(=O)c4ccc5c(c4)oc(=O)n5C)C3)CC2)c1 (centres undefined)	?	-	?	.	16µM
COc1ccc2c(c1)OC(C)CN(CCNC(=O)C1CCOC1)C2 (centres undefined)	.	.	.	.	-
O=C(Nc1cccc(S(=O)(=O)N2CCCCC2)c1)C1COc2ccccc2O1 (centres undefined)	.	-	.	10µM	-
CCC(c1nnnn1CS(=O)(=O)c1ccc(C)cc1)N1CCN(c2nc3ccccc3s2)CC1 (centres undefined)	8.2µM	-64.0	?	?	.
CC1CN(S(=O)(=O)c2cccc(C(=O)Nc3ccc4c(c3)CCC4)c2)CC(C)O1 (centres undefined)	11.2µM	?	?	?	-
COC(=O)c1cc(C(=O)OC)cc(N2C(=O)CC(NNC(=O)c3ccc(C)cc3)C2=O)c1 (centres undefined)	?	-	0.794µM	-	-
O=C(CNC(c1ccccc1)c1ccccc1)Nc1ccccc1-c1ccccc1	?	-71	?	?	?
Cc1c(Cl)cccc1NC(=O)CCCCCN1C(=O)CCC1=O	-	-	-	-	-
C=CC(=O)Nc1cc2c(Nc3ccc(F)c(Cl)c3)ncnc2cc1OCCCN1CCOCC1	.	-	.	.	.
c1c2c(cc3sc(N4CCOCC4)nc13)OCCO2	?	?	5.17µM	-	-
Cc1cccc(C(=O)N2CCc3cc(-c4csc(NC(=O)CN5CCCC5)n4)ccc32)c1	?	-	.	?	?
Cc1cccc(C(=O)N(Cc2nc(-c3ccc(Cl)cc3)no2)C(C)C)c1	.	-	-	.	-
CC1CCN(S(=O)(=O)c2ccc3c(c2)oc(=O)n3CC(=O)N2c3ccccc3CC2C)CC1 (centres undefined)	-	-	.	12.6µM	-
COC(=O)NCC=Cc1nc(CCCO)co1	-	.	.	.	.
CCn1c(=N)n(CC(=O)c2ccc(Cl)c(Cl)c2)c2ccccc21	?	-	?	?	-
Cc1cc(C)cc(NS(=O)(=O)c2ccc3[nH]cc(C(=O)NCc4ccccc4Cl)c(=O)c3c2)c1	.	-	?	.	-
Cc1ccc(NC(=O)/C=C/c2ccc([N+](=O)[O-])s2)cc1	14.1µM	-96.1	10µM	?	-
Cc1cccc(C(=O)N2CCc3cc(-c4nc(NC(=O)Cn5nnc6ccccc6c5=O)sc4C)ccc32)c1	-	.	-	-	.
O=C(c1ccccc1)N1CCc2cc(CNS(=O)(=O)c3ccc(Cl)s3)ccc21	.	-70.3	-	.	-
COc1cccc(-c2cncnc2NCCc2c[nH]c3ccc(OC)cc23)c1	.	.	.	.	-
CCOc1cccc(CNC(=O)c2ccc(N3CCCC3)c(NC(=O)NCc3ccc(F)cc3)c2)c1	.	-	-	.	-
SMILES	MARV entry inh	HCMV antiviral	Lassa entry inh	HCV inh	FMDV antiviral
CCOC(=O)c1cnc2c3c(noc13)CCC2	.	-101	.	.	.
Nc1ccccc1O	.	.	.	-	-
COc1ccc2[nH]cc(CCNc3ncncc3-c3ccc4c(c3)OCO4)c2c1	.	.	.	.	20µM
Cc1ccnc(NC(=O)CCCc2c[nH]c3ccccc23)c1	-	-100.9	-	-	-
CC(=O)N1CCc2cc(CNS(=O)(=O)c3ccccc3C(F)(F)F)ccc21	.	-92.8	-	.	-
COc1cc(CNc2ncnc3c2[nH]c2ccc(C)cc23)cc(OC)c1	.	-65.4	.	?	?
CCOC(=O)CN1C(=O)[C@]2(OCCC=C[C@@H]2C)c2c(Br)cccc21	-	.	.	.	.
COc1cccc(CC(=O)NCC2Cc3cc(Cl)cc(-c4ncccn4)c3O2)c1 (centres undefined)	.	.	.	.	-
Cc1cc(Br)c(NC(=O)CN(C)CCOc2ccccc2)c(Br)c1	.	-	.	?	-
Cc1cc(N2CCOCC2)nc2ccc(NC(=S)N3CCCCC3C)cc12 (centres undefined)	2.8µM	?	?	?	-
Cc1sc2ncnc(NCc3ccco3)c2c1C	-	-	-	?	?
CCSc1nnc(NC(=O)NC(CC)(C(F)(F)F)C(F)(F)F)s1	?	-79.0	?	?	?
O=C(CSc1nc2ccccc2s1)N1N=C(c2cccs2)CC1c1ccc(F)cc1 (centres undefined)	?	-	-	-	-
O=S(=O)(c1ccc(OCC2CO2)cc1)c1ccc(OCC2CO2)cc1 (centres undefined)	.	-68.4	.	-	-
O=C(OCC1CCCO1)c1ccc2c(c1)N(Cc1ccccc1)C(=O)c1ccccc1S2(=O)=O (centres undefined)	.	-	-	.	-
COCCOC(=O)C1=C(C)N(c2ccccc2)C(=O)NC1c1cccc([N+](=O)[O-])c1 (centres undefined)	-	-	-	-	-
Cc1ccc(S(=O)(=O)C[C@@H]2OC[C@H](Cc3ccccc3)N2S(=O)(=O)c2ccc(C)cc2)cc1	.	-61	.	.	-
COc1ccc(C2=C(CN(C)C)C(c3ccccc3)c3ccccc3O2)cc1 (centres undefined)	?	-	12.6µM	-	-
COc1cccc(-c2sc3ccccc3c2-c2ccc(OCCN(C)C)cc2)c1	.	-	.	11.2µM	?
CCN(CC)c1ccc(NC(=O)C2CCCN(S(=O)(=O)c3ccc4c(c3)oc(=O)n4C)C2)c(C)c1 (centres undefined)	-	-	-	.	?
Cc1cccc(C(=O)N2CCc3cc(-c4nc(NC(=O)CN5CCCC5)sc4C)ccc32)c1	10µM	-	?	12.6µM	-
c1ccc(CNc2ncnc3sc4c(c23)CCCC4)nc1	-	?	-	?	?
Cc1cccc(N(Cc2ccccc2)C(=O)c2ccc(C)c(S(=O)(=O)N3CCOCC3)c2)c1	.	?	.	?	-
CCCCN(C)CCNC(=O)c1cc(=O)[nH]c2ccc(S(=O)(=O)N3CCCCCC3)cc12	.	-	-	.	-
Oc1cccc(-c2nc3c4c(ncn3n2)-c2ccccc2CC42CCCC2)c1	23.1µM	-93.3	-	.	?
SMILES	MARV entry inh	HCMV antiviral	Lassa entry inh	HCV inh	FMDV antiviral
Cc1ccc(N2C(=O)N3[C@H](c4ccc(Br)cc4)[C@@H]4C(=O)N(C(C)(C)C)C(=O)[C@@H]4[C@]3(C)C2=O)cc1	.	-85.4	.	?	-
CC(C)(C)c1cc(-c2csc(Nc3ccccc3)[n+]2Cc2ccc(C(=O)O)cc2)cc(C(C)(C)C)c1O	11.2µM	.	-	-	31.6µM
COc1ccc(NC(=O)CCS(=O)(=O)c2nc(-c3ccc4c(c3)OCO4)cc(C(F)(F)F)n2)cc1OC	-	-	-	.	-
CSc1ccc(C(=O)C2CCCN(C(=O)c3nn(C)c(=O)c4ccccc34)C2)cc1 (centres undefined)	?	-	?	12.6µM	?
O=C(CSCc1c(Cl)cccc1Cl)Nc1ccccc1-c1ccccc1	?	-66	?	?	-
CCC1CN(S(=O)(=O)c2cc(-c3cc(C)no3)ccc2C)c2cc(Cl)ccc2O1 (centres undefined)	.	-	-	.	-

Bioassay records (PubChem BioAssay)
